Reference: PubChem BioAssay (EPA / NIEHS)
Activity calls are given as the source filed them. The calls were made as follows: active = hit-call score of the fitted dose curve at least 0.9, where 1 is the maximum; inactive = score below 0.9.

read-out: Matrix Metallopeptidase 1 (MMP1), MMP1 (gene 4312); experiment: BSK_BE3C_MMP1: BioMAP Diversity Plus: BE3C Assay for Matrix Metallopeptidase 1 (MMP1) Biomarker Activity (AID 2283024); details: primary human bronchial epithelial cells; actives raise or lower the signal
Description: BSK_BE3C is a cell-based, multiplexed-readout assay that uses bronchial epithelial cell, a human lung primary cell, with measurements taken at 24 hours after chemical dosing in a 96-well plate.BSK_BE3C_MMP1 is an assay component measured in the BSK_BE3C assay. It measures MMP-1 antibody related to regulation of gene expression using ELISA technology.Data from the assay component BSK_BE3C_MMP1 was analyzed into 1 assay endpoint. This assay endpoint, BSK_BE3C_MMP1, was analyzed with bidirectional fitting relative to DMSO as the negative control and baseline of activity. Using a type of binding reporter, gain or loss-of-signal activity can be used to understand changes in the signaling as they relate to the gene MMP1. Furthermore, this assay endpoint can be referred to as a primary readout, because this assay has produced multiple assay endpoints where this one serves a signaling function. To generalize the intended target to other relatable targets, this assay endpoint is annotated to the protease intended target family, where the subfamily is matrix metalloproteinase.
The levels of cell surface (or secreted, indicated by the prefix "s") biomarker endpoints were measured by ELISA. Overt cytotoxicity to cells in confluent adherent cultures (all systems other than the BT system) was assessed by measuring total protein levels using sulforhodamine B (SRB) staining in parallel cultures at the time of biomarker measurements, indicated as SRB endpoints. For proliferation assays for adherent cell types, individual cell types are cultured at sub-confluence and relative cell numbers quantified by SRB staining at time points optimized for each system (48 h: 3C and CASM3C systems; 72 h: BT and HDF3CGF systems; 96 h: SAg system). SRB was performed by staining cells with 0.1% SRB after fixation with 10% TCA and reading wells at 560 nm.Viability and proliferation of PBMC (T cells) was quantified by Alamar Blue reduction for the SAg and BT systems. For PBMC viability (referred to as PBMC Cytotoxicity within the assay endpoint names), cells were plated (75,000/well in a 96-well plate) and then chemical samples added for 1 h before addition of activators, SEB and TSST-1 (20 ng/mL final concentration each). Cells were incubated for 90 h. Then, Alamar Blue (20 uL/well) (Invitrogen, Cat DAL1100) was added for 6 h, and the plates were read with a fluorescence microplate reader at 546/580 nm (excitation/emission). For PBMC proliferation, cells were plated and activated as above but incubated for only 16 h prior to addition of Alamar Blue. Plates were read after 6 h.

| SMILES | AC50 | outcome |
| --- | --- | --- |
| On1ccccc1=S | 10.9 µM (active) |  |
| O=C(O)c1cccc(N(Cc2cccnc2)c2ccc(OC(F)F)c(OC(F)F)c2)c1 |  | inactive |
| Cc1c(-c2cccnc2)c2ccccc2n1CCCCC(=O)O |  | inactive |
| CCNc1ccccc1 |  | inactive |
| Nc1nc2ncc(CNc3ccc(C(=O)N[C@@H](CCC(=O)O)C(=O)O)cc3)nc2c(=O)[nH]1 |  | inactive |
| CCOC(=O)COc1ccc2c(c1)CC(NCC(O)c1cccc(Cl)c1)CC2 (stereo not given) |  | inactive |
| O=C(O)CC(O)C(=O)O (stereo not given) |  | inactive |
| CCc1cc(SCc2sc(-c3ccc(C(F)(F)F)cc3)nc2CN2CCN(c3ccc(OC)cc3)CC2)ccc1OCC(=O)O | 9.73 µM (active) |  |
| CN(C)c1ccc(N=NS(=O)(=O)O)cc1 |  | inactive |
| CC/C(=C\C(=N/O)C(N)=O)C(C)[N+](=O)[O-] (stereo not given) |  | inactive |
| O=c1[nH]c2ccc(S(=O)CCN3CCC(Cc4ccc(F)cc4)CC3)cc2o1 (stereo not given) |  | inactive |
| O=P(OC(CCl)CCl)(OC(CCl)CCl)OC(CCl)CCl | 7.97 µM (active) |  |
| O=c1n(CC2CO2)c(=O)n(CC2CO2)c(=O)n1CC1CO1 (stereo not given) |  | inactive |
| CC[C@H](C)C(=O)O[C@H]1C[C@@H](C)C=C2C=C[C@H](C)[C@H](CC[C@@H]3C[C@@H](O)CC(=O)O3)[C@H]21 | 33.8 µM (active) |  |
| Cn1cnc([N+](=O)[O-])c1Sc1ncnc2nc[nH]c12 |  | inactive |
| Oc1ccc2c(c1)-c1ccccc1C2 |  | inactive |
| CC[C@H]1CC[C@H](NCc2cc3c(cc2OC)[C@H]2C[C@H]2C(=O)N3C)[C@H](c2ccccc2)N1 |  | inactive |
| COC(=O)c1c(Cl)c(Cl)c(C(=O)OC)c(Cl)c1Cl |  | inactive |
| NC(=O)NO |  | inactive |
| CCOCCOCCOCCO |  | inactive |

| SMILES | AC50 | outcome |
| --- | --- | --- |
| Cn1c(=O)c2c(ncn2C)n(C)c1=O |  | inactive |
| CC[C@H]1OC(=O)[C@H](C)[C@@H](O[C@H]2C[C@@](C)(OC)[C@@H](O)[C@H](C)O2)[C@H](C)[C@@H](O[C@@H]2O[C@H](C)C[C@H](N(C)C)[C@H]2O)[C@](C)(O)C[C@@H](C)C(=O)[C@H](C)[C@@H](O)[C@]1(C)O |  | inactive |
| CCCCCCCCCCCCCCCO |  | inactive |
| COCCOc1cc2cc(C(=O)NC3CCN(C(C)C)CC3)n(CC(=O)Nc3ccc(Cl)cn3)c2cn1 |  | inactive |
| CCOCCO |  | inactive |
| Cc1ccc(S(=O)(=O)O)cc1C |  | inactive |
| CN(C)c1ccc(Cc2ccc(N(C)C)cc2)cc1 | 12.6 µM (active) |  |
| CCN(C(=O)c1cc(C)cc(OC[C@H](C)Nc2ccncc2)c1)C(C)C |  | inactive |
| CCCC(=O)OCC |  | inactive |
| O=C1CCCCCN1 |  | inactive |
| CC(C)=CCC/C(C)=C/CO |  | inactive |
| Cn1c(=O)cc(Oc2ccc(F)cc2F)c2cnc(NCC(C)(C)O)nc21 |  | inactive |
| C=CCCCCCCCCC(=O)O |  | inactive |
| C1=CCCC=CCCC=CCC1 |  | inactive |
| CC(=O)c1ccc2c(c1)[C@H](NC(=O)c1ccc(F)cc1)[C@@H](O)C(C)(C)O2 |  | inactive |
| C=CC(=C)CCC=C(C)C |  | inactive |
| CC(C)(O)c1coc(S(=O)(=O)NC(=O)Nc2c3c(cc4c2CCC4)CCC3)c1 |  | inactive |
| CC(C)CC(C)(O)C#CC(C)(O)CC(C)C (stereo not given) |  | inactive |
| O=C(O)c1cc(N=Nc2ccc(S(=O)(=O)Nc3ccccn3)cc2)ccc1O |  | inactive |
| COC(=O)CC(=O)OC |  | inactive |
